Test results reported in PubChem BioAssay AID1851 (National Center for Advancing Translational Sciences (NCATS), 2009).
Hit rate of the full screen: of about 16,000 compounds, about 2,600 (16%) were called active. Another 20% or so got no clear call; they are omitted. The call rests on the fitted dose curve; in most records, active means well fitted curve in the direction sought with a large enough effect; inconclusive means small, poorly fitted or top-dose-only effect, or effect the other way; inactive means no such curve, though single readings can be large or run the other way. A selection follows.

target: Cytochrome P450 2D6 (Homo sapiens) (UniProt P10635); test: Cytochrome panel assay with activity outcomes; details: recombinant CYP, pro-luciferin dealkylation, luminescence, p450-cyp2d6; series mostly up to 57.1 µM; activity, negative = inhibition: at the top concentration
On the % scale 0 is the no-effect control and ±100 the full control effect.

Sequence of Cytochrome P450 2D6 (Homo sapiens) (P10635 whole entry, looked up): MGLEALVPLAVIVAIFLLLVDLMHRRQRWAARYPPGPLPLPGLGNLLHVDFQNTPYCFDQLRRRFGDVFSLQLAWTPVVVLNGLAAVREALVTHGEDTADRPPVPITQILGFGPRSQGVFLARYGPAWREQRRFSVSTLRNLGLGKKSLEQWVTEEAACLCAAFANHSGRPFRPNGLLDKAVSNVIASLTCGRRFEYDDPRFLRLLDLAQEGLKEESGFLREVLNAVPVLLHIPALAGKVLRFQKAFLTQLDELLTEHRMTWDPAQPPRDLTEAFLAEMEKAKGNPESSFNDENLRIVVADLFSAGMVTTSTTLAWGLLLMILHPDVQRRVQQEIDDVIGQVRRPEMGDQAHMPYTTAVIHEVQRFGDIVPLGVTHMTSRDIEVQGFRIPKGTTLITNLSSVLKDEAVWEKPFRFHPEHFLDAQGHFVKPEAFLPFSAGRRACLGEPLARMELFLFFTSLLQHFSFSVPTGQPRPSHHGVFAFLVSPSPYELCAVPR

SMILES	activity, negative = inhibition	AC50
COC(=O)Cn1c(CN(Cc2ccccc2)Cc2ccccc2)nc2c1c(=O)[nH]c(=O)n2C	-9.02% (inactive)	–
COc1cccc(-c2csc(N3CCN(CC(=O)NNC(=O)c4ccc(Cl)cc4)CC3)n2)c1	-17.2% (inactive)	–
O=C(CSc1ccccc1)Nc1ccc(N2CCN(c3ccccc3)CC2)c(F)c1	-5.65% (inactive)	–
CC(C)(C)CC(=O)NC(=S)N1CCCCCC1	6.83% (inactive)	–
Cc1cccc(CNc2nc(-c3ccccc3CN(C)C)nc3ccccc23)c1	–	12.6 µM (active)
COc1ccc(S(=O)(=O)N2CCCN(CC(=O)Nc3ccc(OC)c(Cl)c3)CC2)cc1	–	11.2 µM (active)
CC1(CCC#N)N=C(SCCC#N)N(c2ccccc2)C1=O (stereo not drawn)	14.5% (inactive)	–
Cc1ccc(S(=O)(=O)N(CC(=O)N2CCN(c3ccc(F)cc3)CC2)C2CCCCC2)cc1	-7.36% (inactive)	–
Cc1cnc(CNc2ncncc2-c2c(C)noc2C)cn1	-3.29% (inactive)	–
CCOC(=O)CSc1n[nH]c(NC(=O)c2cccc(C(F)(F)F)c2)n1	0.499% (inactive)	–
COc1ccc(COC(=O)N/N=C(\C)CC(=O)Nc2c(C)cc(C)cc2C)cc1	-17.7% (inactive)	–
Cc1ccc2c(c1)N(CC(=O)NCc1cccs1)C(=O)C(C)O2 (stereo not drawn)	–	12.6 µM (active)
CCN(CC)S(=O)(=O)c1cc(C(=O)OC)ccc1Cl	-5.66% (inactive)	–
Cc1noc(C)c1-c1cncnc1NCCN1CCOCC1	-18.3% (inactive)	–
CCOc1ccccc1CNCCN1CCOCC1	–	12.6 µM (active)
CCOC(=O)C1=C(O)C(Nc2nccs2)(C(F)(F)F)N=C1C (stereo not drawn)	-6.02% (inactive)	–
COc1cc([C@H]2c3cc4c(cc3[C@@H](O)[C@@H]3COC(=O)[C@H]23)OCO4)cc(OC)c1OC	-2.29% (inactive)	–
NCCCCCCCCCCNS(=O)(=O)c1cccc2c(Cl)cccc12	–	1.26 µM (active)
COC(=O)C1CCC(C)(C(=O)Nc2ccccc2)C1(C)C (stereo not drawn)	-19.3% (inactive)	–
Cc1ccc(S(=O)(=O)O/N=C2/CCCc3occc32)cc1	-14.7% (inactive)	–
O=C(c1cnccn1)N1CCC[C@@]2(CCN(C(c3ccccc3)c3ccccc3)C2)C1	–	10 µM (active)
COC(=O)c1cc(NC(=O)CC2NC3CCCCC3NC2=O)cc(C(=O)OC)c1 (stereo not drawn)	10.9% (inactive)	–
CCNC(=S)NNC(=O)c1cccc(Br)c1	1.21% (inactive)	–

SMILES	activity, negative = inhibition	AC50
COC(=O)c1ccc(C2C(Oc3ccccc3)C(=O)N2CCc2ccc(OC)c(OC)c2)cc1 (stereo not drawn)	6.39% (inactive)	–
CCC(CC)C(=O)Nc1cccc(/C(C)=N/NC(=O)c2c(Br)cnn2C)c1	-6.99% (inactive)	–
Cc1ccc(C(c2nnnn2C2CCCC2)N2CCN3CCCC3C2)cc1 (stereo not drawn)	–	0.447 µM (active)
COC(=O)c1ccccc1NC(=O)c1c(Br)cnn1C	-21.6% (inactive)	–
CCN(CC)C(=S)SSC(=S)N(CC)CC	–	inactive
COc1ccc(CNc2ncnc3ccc(-c4ccoc4)cc23)c(OC)c1	–	10 µM (active)
CC1=CC(=O)C=CC1(C)C(Cl)(Cl)Cl (stereo not drawn)	-29% (inactive)	–
Cc1ccc(C)c(NC(=O)C2C3CCCC2C3c2ccccc2)c1 (stereo not drawn)	–	2.82 µM (active)
Cc1cc(N=Cc2c(CO)cnc(C)c2O)c(N=Cc2c(CO)cnc(C)c2O)cc1C.[Zn]	-15.5% [at 11.4 µM] (inactive)	–
COc1cc(OC)cc(C(=O)NCC(=O)OC2CCOC2=O)c1 (stereo not drawn)	-8.8% (inactive)	–
COc1ccc(C(OCCN2CCC[C@@H](C(=O)O)C2)(c2ccc(OC)cc2)c2ccc(OC)cc2)cc1	5.69% (inactive)	–
Cc1nc2ccc3nc(NC(=O)c4ccc(S(=O)(=O)N5CCOCC5)cc4)sc3c2s1	5.64% (inactive)	–
COc1ccccc1/C=N/NC(=Nc1ccc(C)cc1)c1nc2ccccc2s1	3.23% (inactive)	–
CC(C)Sc1cc(N2CCOCC2)nc(-c2ccc(Cl)cc2)n1	10.4% (inactive)	–
Cc1cc(C)c(C(N)=O)c(SCC(=O)c2ccc(Cl)cc2)n1	-3.15% (inactive)	–
C[C@@]12CCC(=O)C=C1CC[C@@H]1[C@@H]2[C@H](O)C[C@]2(C)[C@@H]1CC[C@]2(O)C(=O)CO	2.89% [at 25.6 µM] (inactive)	–
COc1ccccc1CNc1nc(-c2cccc(C#N)c2)nc2ccccc12	–	10 µM (active)
CS(=O)(=O)Nc1cccc(-c2ccc3ncnc(NCCN4CCOCC4)c3c2)c1	-8.45% (inactive)	–
Cn1c(SC2=CS(=O)(=O)c3ccccc32)nc2ccccc21	1.48% (inactive)	–
CCOC(=O)C1=C(O)/C(=C\c2ccc(OC)c(OC)c2)N=C1C	-2.52% (inactive)	–
CCNc1ncc2nc(-c3ccc(OC)cc3)c(=O)n(Cc3cccs3)c2n1	-0.478% (inactive)	–
CSc1nc2n(n1)C(c1cc(Br)ccc1F)C(C(=O)N(C)C)=C(C)N2 (stereo not drawn)	6.18% (inactive)	–
Cc1cccc(-n2nnc3cnn(C)c3c2=O)c1	23.6% (inactive)	–

SMILES	activity, negative = inhibition	AC50
CS(=O)(=O)N1CCC2(CC1)CN(c1ccncc1)C2	8.73% (inactive)	–
Cc1noc(C)c1C(=O)N1CCC2(CC1)CN(c1ccccc1)C2	-7.99% (inactive)	–
O=C(CN1CCCC1)N/N=C/c1ccc(-c2cccc(Cl)c2)o1	-20.7% (inactive)	–
CC(Sc1nnc(Cc2cccs2)n1C1CCCCC1)C(N)=O (stereo not drawn)	2.37% (inactive)	–
C=CC(=O)NC(C)(C)Cc1ccccc1	-1.92% (inactive)	–
O=C(O)[C@H]1CCCN(CCC=C(c2ccccc2)c2ccccc2)C1	-4.61% (inactive)	–
O=S(=O)(NCc1cc(-c2ccccc2Cl)no1)c1ccc(Cl)cc1	–	12.6 µM (active)
N[C@@H](Cc1nn[nH]n1)C(=O)O	7.47% [at 11.4 µM] (inactive)	–
c1cncc(CNc2ncncc2-c2ccc3c(c2)OCO3)c1	–	15.8 µM (active)
Cc1cccc(OCCCCCn2ccnc2)c1	–	0.1 µM (active)
C[N+]1(C)CCc2cc3c(cc2[C@@H]1[C@@H]1C(=O)Oc2c1ccc1c2OCO1)OCO3	–	12.6 µM (active)
O=C(COc1ccccc1-c1ccccc1)N/N=C/c1cccc2ccccc12	-20.7% (inactive)	–
CC(=O)OC[C@@H]1O[C@@H](O/N=C2/C[C@@H](O)[C@@H](O)[C@@H]3[C@@H]4C(=O)N(Cc5ccc6c(c5)OCO6)C(=O)[C@H]4CC[C@@H]23)[C@H](OC(C)=O)[C@H](OC(C)=O)[C@@H]1OC(C)=O	-5.23% [at 11.4 µM] (inactive)	–
CN(C)c1ccnc(-c2ccccc2C(F)(F)F)n1	12.2% (inactive)	–
O=C(O)[C@@H]1CCCN1Cc1cc2ccccc2c2ccccc12	10.3% [at 11.4 µM] (inactive)	–
CC(=O)OCC(=O)[C@@]1(O)CC[C@@H]2[C@H]3CCC4=CC(=O)C=C[C@]4(C)[C@]3(F)[C@@H](O)C[C@@]21C	-1.72% [at 25.6 µM] (inactive)	–
COCCNc1nc(-c2ccc(C(=O)N(C)C)cc2)nc2ccccc12	-9.46% (inactive)	–
c1csc(CNc2nc(-c3ccc4c(c3)OCO4)nc3ccccc23)c1	–	10 µM (active)
CCN1C(=O)C(CC(=O)Nc2ccc(Br)cc2)N(CCCc2ccccc2)C1=S (stereo not drawn)	–	10 µM (active)
CC(C)(C)NS(=O)(=O)c1ccc(NC(=O)C(Sc2ccccc2)c2ccccc2)cc1 (stereo not drawn)	–	3.55 µM (active)
O=c1c(-c2ccccc2)nc2cnc(N3CCOCC3)nc2n1Cc1cccs1	10.8% (inactive)	–
CC1=NNC(=O)C1CCC(=O)N/N=C\c1ccccc1[N+](=O)[O-] (stereo not drawn)	3.05% (inactive)	–
